Here are results for 17 molecules from PubChem BioAssay (EPA / NIEHS).

The source made the active and inactive calls. How the source made its calls: active means hit-call score of the fitted dose curve at least 0.9, where 1 is the maximum; inactive means score below 0.9.

The nature of the assay: CEETOX_H295R_CORTISOL: CeeTox H295R High-throughput Steroidogenesis Assay for Cortisol (AID 2283438).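 Further: cortisol secreted into medium quantified by LC-MS/MS.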 As to conditions: actives raise or lower the signal. On the procedure: CEETOX_H295R is a cell-based, multiplexed-readout assay that uses H295R, a human adrenal gland cell line, with measurements taken at 48 hours after chemical dosing in a 96-well plate.CEETOX_H295R_CORTISOL is one of 23 assay component(s) measured or calculated from the CEETOX_H295R assay. It is designed to make measurements of hormone induction, a form of inducible reporter, as detected with absorbance signals by HPLC-MS-MS technology.Data from the assay component CEETOX_H295R_CORTISOL was analyzed into 1 assay endpoint. This assay endpoint, CEETOX_H295R_CORTISOL, was analyzed with bidirectional fitting relative to DMSO as the negative control and baseline of activity. Using a type of inducible reporter, gain or loss-of-signal activity using HPLC-MS-MS was used to understand synthesis of Cortisol in H295R cell line at 48hr of chemical exposure. To generalize the intended target to other relatable targets, this assay endpoint is annotated to the steroid hormone intended target family, where the subfamily is glucocorticoids.
Cell culture and media preparation procedures were conducted in accordance with OECD Test No. 456 guidelines, with minor modifications. H295R cells (ATCC CRL-2128) were expanded for 5 passages and frozen in batches in liquid nitrogen. Prior to the steroidogenesis assay, H295R cells were thawed and passed at least 4 times. The maximum passage was 10. Cells were maintained in a 1:1 mixture of DMEM/F12 supplemented with 5ml/L ITS+ Premix (BD Bioscience) and 12.5 ml/L Nu-Serum (BD Bioscience). After seeding cells into 96-well plates at 50-60% confluency, cells were allowed to adhere overnight. Prior to chemical testing, culture medium was replaced with 175 uL medium containing 10 uM forskolin to stimulate steroidogenesis for 48 hours. Following prestimulation, forskolin medium was replaced with medium containing test chemical solubilized in DMSO (ensuring a final concentration of 0.1% DMSO). Test chemicals were incubated for 48 hours, then the medium was removed and split into 2 vials containing approximately 75uL each, and stored at -80 C prior to hormone analysis. For steroid quantification, media samples were shipped to OpAns, LLC (Durham, NC) on dry ice, and samples were thawed to room temperature prior to liquid-liquid extraction. Steroid hormones were extracted from media samples using methyl tertbutyl ether (MTBE). An extra derivatization with dansyl chloride was included for estrogen (estrone and estradiol) detection only. Steroid hormones were separated by HPLC, eluted using a reverse phase C18 gradient with electrospray positive ionization, followed by quantification by tandem mass spectrometry (MS/MS). Data were acquired on a MassHunter Workstation Acquisition version B03.01 (Agilent Technologies, Inc.) and processed using MassHunter Quantitative Analysis for QQQ. Accuracy was determined for each hormone analyte from 3 standards to determine upper and lower limits of quantification (ULOQ and LLOQ, respectively) using a 7-point standard curve. Precision and accuracy of the extraction and quantification methods were calculated as the percent relative standard deviation (%RSD) of the spiked standards and percent spiked standard recovered, respectively. The goal was to achieve 100% accuracy (i.e., recover all spiked-in standard at quantification with minimal loss during run time) and good precision (i.e., have %RSD <15% to ensure reproducibility). Test medium was removed following chemical exposure, and cell viability was evaluated in the same wells by MTT. MTT procedures were as follows: after removal of test medium, 500 uL of 0.5 mg/ml of 3-[4,5-dimethylthiazol-2-y]2,5-diphenyltetrazoliumbromide solution was added to the cells. Following a 4-hour incubation at 37 C and 5% CO2 to allow formazan-crystal formation, the MTT solution was removed and blue formazan salt crystals were solubilized using 500uL anhydrous isopropanol with shaking for 20 minutes. […]
As to `Cc1cc(Cc2ccc(N)c(C)c2)ccc1N`, the AC50 – broadly, the midpoint of the concentration-response curve, whichever way the signal moves – is 22.9 µM (active).

With `CCCCc1nc2cccnc2n1Cc1ccc(-c2ccccc2-c2nnn[nH]2)cc1`, the outcome was inactive. On to `O=C(Oc1ccccc1)c1cccc(C(=O)Oc2ccccc2)c1`, for which the call was inactive.

With `Oc1ccc(O)cc1`, the result was inactive. As for `S=c1[nH]c2ccccc2s1`, the outcome was inactive. For `O=C(O)CN(CC(=O)O)CC(=O)O`, the outcome was inactive. Consider `CC(C)(O)c1ccc(CNC(=O)c2cccnc2Oc2ccc(F)cc2)cc1`, for which the AC50 was 64.9 µM (active). Still for that read-out and setting: for `CC(=O)[C@@]1(O)CC[C@H]2[C@@H]3CCC4=CC(=O)CC[C@]4(C)[C@H]3CC[C@@]21C` the value was 1.12 µM (active).

On to `CC(COCC(C)OC(=O)c1ccccc1)OC(=O)c1ccccc1` (configuration not stated), for which the outcome was inactive. Consider `CC1=C(C)S(=O)(=O)CCS1(=O)=O`, for which the call was inactive. With `COc1ccc(C(=O)Nc2nc3ccccc3c(NCc3ccccc3)c2C#N)cc1`, the call was inactive. Consider `CCN(CC)CCOc1ccc(C(=C(Cl)c2ccccc2)c2ccccc2)cc1`, for which the result was inactive. Turning to `Nc1nc(Cl)nc2c1ncn2[C@H]1C[C@H](O)[C@@H](CO)O1`, the molecule was called inactive. Same read-out and setting: for `CN(C)C(=O)NC1(c2ccccc2)CCN(CCC[C@]2(c3ccc(Cl)c(Cl)c3)CCCN(C(=O)c3ccccc3)C2)CC1` the value was “inactive”. Regarding `O=C1NC(=O)C(c2ccccc2)(c2ccccc2)N1`, the AC50 is 26.6 µM (active). Take `O=C1c2c(O)cccc2Cc2cccc(O)c21`: the result was inactive. On the same count and under the same terms, to `CCCCCCCCCC[N+](C)(C)[O-]` belongs “inactive”.
